Laboratory results reported in PubChem BioAssay (Tox21).
Results filed as inconclusive are left out. Active and inactive are the calls of the source. Unless noted, the call rests on the fitted dose curve.

How the values were obtained:
[1] = qHTS assay to identify small molecule agonists of the sonic hedgehog signaling (Shh) pathway (AID 1259368);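 further: NIH/3T3-derived 3T3Gli1-Luc cells carrying a stable Gli1-driven firefly luciferase reporter; series mostly up to about 92 µM; nearly all actives have a fitted effect of over 15% in size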
Method in brief: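 Luminescent signal was taken as a measure of Gli1-controlled luciferase expression in stably transfected NIH/3T3-derived cells that had been treated for 24 hr with compounds delivered in DMSO.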

[2] = qHTS assay to identify small molecule antagonists of the sonic hedgehog signaling (Shh) pathway (AID 1259369); further: nearly all actives have a fitted effect of over 45% in size; further: potency means the concentration at half of the fitted maximal effect
Method in brief: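 Screening used 3T3Gli1-Luc cells at 2,000 per well, compounds delivered in DMSO, and conditioned medium as agonist stimulus; plates incubated 24hr at 37 C and 5% CO2 before a 30min luciferase step.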

[3] = molecular target: Estrogen receptor beta (Homo sapiens) (UniProt Q92731); assay: qHTS assay to identify small molecule agonists of the estrogen receptor beta (ER-beta) signaling pathway (AID 1259377; active means well fitted activation curve with a large enough effect in the signal ratio in the repeat runs, not every such curve was filed as active; the % refers to the signal ratio)
Sequence of Estrogen receptor beta (Homo sapiens) (Q92731 whole entry, looked up): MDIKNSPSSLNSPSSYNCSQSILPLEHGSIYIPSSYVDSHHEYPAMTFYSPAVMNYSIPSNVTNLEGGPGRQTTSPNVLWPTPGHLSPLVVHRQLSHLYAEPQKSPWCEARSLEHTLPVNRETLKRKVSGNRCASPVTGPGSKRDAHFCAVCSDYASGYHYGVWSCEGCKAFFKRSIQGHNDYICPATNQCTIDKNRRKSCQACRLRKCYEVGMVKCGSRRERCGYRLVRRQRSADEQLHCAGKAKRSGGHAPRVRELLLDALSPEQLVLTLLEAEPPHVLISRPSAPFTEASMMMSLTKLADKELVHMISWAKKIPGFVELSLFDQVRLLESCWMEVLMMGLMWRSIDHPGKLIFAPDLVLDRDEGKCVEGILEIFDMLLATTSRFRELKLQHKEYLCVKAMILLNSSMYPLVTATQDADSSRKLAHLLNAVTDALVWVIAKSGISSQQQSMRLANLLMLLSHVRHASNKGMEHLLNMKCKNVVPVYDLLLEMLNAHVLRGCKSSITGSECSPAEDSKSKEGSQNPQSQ
Method in brief: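 In HEK293T cells bearing a UAS-beta-lactamase reporter under ER-beta control, DMSO-delivered compounds were incubated for 16 hr at 37C. Activity was detected as fluorescence 2 hours after LiveBLAzer B/G FRET substrate addition.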

[4] = molecular target: Estrogen receptor beta (Homo sapiens) (UniProt Q92731); assay: qHTS assay to identify small molecule antagonists of the estrogen receptor beta (ER-beta) signaling pathway (AID 1259378; active means well fitted inhibition curve with a large enough effect in the signal ratio in the repeat runs, not every such curve was filed as active; the % refers to the signal ratio)
Method in brief: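 ER-beta-UAS-bla HEK293T cells in 2% charcoal-stripped FBS medium treated with compound plus 1nM final 17-beta-estradiol for 16 hr at 37C. Beta-lactamase reporter read by FRET substrate fluorescence after 2 hours at room temperature.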

[5] = qHTS assay to identify small molecule agonists of the androgen receptor (AR) signaling pathway in the presence of an antagonist - cell viability counter screen (AID 1259379; active means well fitted curve in the direction sought with a large enough effect in the repeat runs; an effect the other way counts as inactive or inconclusive;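 further: MDA-kb2 human breast cancer cells carrying an MMTV luciferase reporter; series mostly up to about 92 µM; nearly all actives have a fitted effect of over 25% in size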)
Method in brief: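 In MDA-kb2 cells (human breast carcinoma, MMTV-luciferase), compounds at 15 concentrations plus 3.0uM nilutamide; 16 hr, 37C, 0% CO2; CellTiter-Fluor fluorescence read for viability.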

[6] = qHTS assay to identify small molecule antagonists of the estrogen receptor beta (ER-beta) signaling pathway - cell viability counter screen (AID 1259382; active means well fitted curve in the direction sought with a large enough effect in the repeat runs; an effect the other way counts as inactive or inconclusive; further: series mostly up to about 92 µM; nearly all actives have a fitted effect of over 55% in size)
Method in brief: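 Tox21 10K library tested in qHTS format on ER-beta-bla HEK293T cells stimulated with 1nM E2; 16 hr treatment at 37C. Same-well CellTiter-Glo luminescence served as the cell viability measure.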

[7] = molecular target: Estrogen receptor (Homo sapiens) (UniProt P03372); assay: qHTS assay to identify small molecule agonists of the estrogen receptor alpha (ER-alpha) signaling pathway in the presence of an antagonist (AID 1259383); further: top concentration of the series differs between compounds; nearly all actives have a fitted effect of over 15% in size
Sequence of Estrogen receptor (Homo sapiens) (P03372 whole entry, looked up): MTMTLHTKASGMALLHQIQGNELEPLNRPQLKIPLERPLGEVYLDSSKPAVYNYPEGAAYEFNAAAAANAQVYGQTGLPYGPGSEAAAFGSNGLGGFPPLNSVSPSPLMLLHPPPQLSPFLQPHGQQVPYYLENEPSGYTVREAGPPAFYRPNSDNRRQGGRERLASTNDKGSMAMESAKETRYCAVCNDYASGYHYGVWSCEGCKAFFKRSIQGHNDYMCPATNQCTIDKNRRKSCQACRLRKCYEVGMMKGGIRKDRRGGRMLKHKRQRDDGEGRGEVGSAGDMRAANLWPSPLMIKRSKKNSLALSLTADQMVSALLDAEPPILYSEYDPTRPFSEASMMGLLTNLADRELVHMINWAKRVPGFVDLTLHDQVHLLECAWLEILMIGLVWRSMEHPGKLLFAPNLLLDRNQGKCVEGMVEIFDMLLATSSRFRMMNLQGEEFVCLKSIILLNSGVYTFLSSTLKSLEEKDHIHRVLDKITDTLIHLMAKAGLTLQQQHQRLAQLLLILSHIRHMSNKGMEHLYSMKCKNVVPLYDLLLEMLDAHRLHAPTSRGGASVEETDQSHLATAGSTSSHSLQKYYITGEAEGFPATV
Method in brief: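 In VM7Luc4E2 cells, 4,000 per well, compounds at 15 concentrations were co-incubated 22hr at 37C with 10.0nM final ICI-182,780. Luminescence from the stably transfected 4×ERE-luciferase reporter was recorded 30min after ONE-Glo addition.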

[8] = molecular target: Progesterone receptor (Homo sapiens) (UniProt P06401); assay: qHTS assay to identify small molecule agonists of the progesterone receptor (PR) signaling pathway (AID 1346784); further: nearly all actives have a fitted effect of over 30% in size; further: potency means the concentration at half of the fitted maximal effect
Sequence of Progesterone receptor (Homo sapiens) (P06401 whole entry, looked up): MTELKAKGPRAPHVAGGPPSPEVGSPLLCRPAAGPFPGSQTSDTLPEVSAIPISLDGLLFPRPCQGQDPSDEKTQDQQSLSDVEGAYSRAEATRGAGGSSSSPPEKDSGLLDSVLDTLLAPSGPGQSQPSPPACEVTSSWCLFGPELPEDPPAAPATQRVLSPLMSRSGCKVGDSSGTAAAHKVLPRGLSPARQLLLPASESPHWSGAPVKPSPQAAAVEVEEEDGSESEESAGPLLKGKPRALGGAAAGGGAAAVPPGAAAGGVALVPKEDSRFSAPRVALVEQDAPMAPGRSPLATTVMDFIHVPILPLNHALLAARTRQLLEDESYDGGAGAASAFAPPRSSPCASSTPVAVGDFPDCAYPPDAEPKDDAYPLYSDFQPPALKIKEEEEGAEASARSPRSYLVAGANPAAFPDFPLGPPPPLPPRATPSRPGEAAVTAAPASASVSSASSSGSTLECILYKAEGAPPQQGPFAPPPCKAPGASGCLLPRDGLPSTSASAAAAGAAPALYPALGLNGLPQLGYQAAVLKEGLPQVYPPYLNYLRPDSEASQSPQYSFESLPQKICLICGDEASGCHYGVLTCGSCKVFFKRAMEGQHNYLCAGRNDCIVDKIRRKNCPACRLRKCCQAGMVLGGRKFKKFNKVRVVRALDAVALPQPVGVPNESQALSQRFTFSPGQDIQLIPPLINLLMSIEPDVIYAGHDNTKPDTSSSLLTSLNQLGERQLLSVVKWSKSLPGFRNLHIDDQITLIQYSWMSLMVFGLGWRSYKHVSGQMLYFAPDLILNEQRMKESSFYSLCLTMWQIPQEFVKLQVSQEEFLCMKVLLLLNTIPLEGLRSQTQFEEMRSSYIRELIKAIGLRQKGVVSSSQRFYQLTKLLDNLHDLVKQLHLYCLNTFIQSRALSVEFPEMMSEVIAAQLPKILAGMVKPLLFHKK
Method in brief: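 Using charcoal-stripped serum (2%) to limit endogenous steroids, PR-UAS-bla HEK 293T cells received compounds for 16 hr at 37C after 6 hr plating; beta-lactamase FRET fluorescence was recorded following 2 hr substrate loading at room temperature.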

[9] = molecular target: Progesterone receptor (Homo sapiens) (UniProt P06401); assay: qHTS assay to identify small molecule antagonists of the progesterone receptor (PR) signaling pathway (AID 1346795; active means well fitted inhibition curve with a large enough effect in the signal ratio in the repeat runs, not every such curve was filed as active; the % refers to the signal ratio)
Method in brief: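 Inhibition of R5020-induced (1 nM final) beta-lactamase reporter signal in PR-UAS-bla HEK293T cells was scored by FRET fluorescence after overnight (16 hr) compound treatment.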

[10] = qHTS assay to identify small molecule agonists of the progesterone receptor (PR) signaling pathway - cell viability counter screen (AID 1346799); further: nearly all actives have a fitted effect of over 45% in size
Method in brief: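 Cytotoxicity in PR-bla HEK293T cells: 16 h compound, 37C; CellTiter-Glo added post-FRET read; luminescence after 30 min RT.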

[11] = qHTS assay to identify small molecule antagonists of the TGF-beta/Smad signaling pathway - cell viability counter screen (AID 1346824; active means well fitted curve in the direction sought with a large enough effect in the repeat runs; an effect the other way counts as inactive or inconclusive; further: nearly all actives have a fitted effect of over 50% in size)
Method in brief: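 SBE-bla HEK 293T cells, incubated overnight, then compound plus 0.25 ng/mL TGF-beta1 (stock added) for 5 hr at 37 C. Viability was read in the same wells by CellTiter-Glo luminescence after 30 min at room temperature.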

[12] = qHTS assay to identify small molecule agonists of the TGF-beta/Smad signaling pathway - cell viability counter screen (AID 1346829; active means well fitted curve in the direction sought with a large enough effect in the repeat runs; an effect the other way counts as inactive or inconclusive; further: top concentration of the series differs between compounds; nearly all actives have a fitted effect of over 45% in size)
Method in brief: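 Compound-treated SBE-bla HEK 293T cells (5 hr, 37 C) were assessed for viability with CellTiter-Glo in parallel with the reporter read.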

[13] = qHTS assay to identify small molecule agonists of the estrogen receptor beta (ER-beta) signaling pathway - cell viability counter screen (AID 1259380; active means well fitted curve in the direction sought with a large enough effect in the repeat runs; an effect the other way counts as inactive or inconclusive; further: nearly all actives have a fitted effect of over 30% in size; further: potency means the concentration at half of the fitted maximal effect)
Method in brief: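 Viability of ER-beta-UAS-bla HEK293T cells was determined by CellTiter-Glo luminescence following 16 hr treatment with test compounds at 37C.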

[14] = molecular target: Thyrotropin receptor (Homo sapiens) (UniProt P16473); assay: qHTS assay to identify small molecule antagonists of the thyroid stimulating hormone receptor (TSHR) signaling pathway (AID 1259385); further: nearly all actives have a fitted effect of over 20% in size
Sequence of Thyrotropin receptor (Homo sapiens) (P16473 whole entry, looked up): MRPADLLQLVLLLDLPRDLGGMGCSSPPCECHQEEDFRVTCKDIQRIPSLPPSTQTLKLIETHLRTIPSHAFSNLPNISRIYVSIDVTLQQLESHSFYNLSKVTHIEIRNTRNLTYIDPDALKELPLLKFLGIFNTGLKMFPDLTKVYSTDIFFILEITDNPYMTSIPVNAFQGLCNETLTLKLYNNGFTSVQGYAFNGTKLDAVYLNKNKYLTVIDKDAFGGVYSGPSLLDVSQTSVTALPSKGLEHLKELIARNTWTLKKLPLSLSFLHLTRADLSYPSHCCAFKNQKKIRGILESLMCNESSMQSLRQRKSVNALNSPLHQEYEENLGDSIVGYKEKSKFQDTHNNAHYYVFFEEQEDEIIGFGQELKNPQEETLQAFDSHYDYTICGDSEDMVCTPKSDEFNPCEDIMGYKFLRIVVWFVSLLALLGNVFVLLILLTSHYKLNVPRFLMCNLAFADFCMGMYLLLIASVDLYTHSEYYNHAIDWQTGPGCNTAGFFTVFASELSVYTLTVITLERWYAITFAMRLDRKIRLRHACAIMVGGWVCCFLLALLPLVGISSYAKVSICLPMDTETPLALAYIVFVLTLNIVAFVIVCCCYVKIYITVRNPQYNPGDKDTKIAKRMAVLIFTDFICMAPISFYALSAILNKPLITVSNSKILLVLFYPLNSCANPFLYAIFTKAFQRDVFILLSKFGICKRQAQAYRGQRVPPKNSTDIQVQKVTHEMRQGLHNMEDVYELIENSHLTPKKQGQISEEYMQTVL
Method in brief: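 TSHR-HEK293 cells (800/well) plated 18 h, then compounds with Ro20-1724 and TSH at 1.5 ng/mL final, 30 min at room temperature. cAMP quantified by HTRF (cAMP-d2/anti-cAMP-cryptate, 1 h); 15 concentrations in triplicate.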

[15] = qHTS assay to identify small molecule antagonists of the progesterone receptor (PR) signaling pathway - cell viability counter screen (AID 1346798; active means well fitted curve in the direction sought with a large enough effect in the repeat runs; an effect the other way counts as inactive or inconclusive; further: series mostly up to about 92 µM; nearly all actives have a fitted effect of over 50% in size)
Method in brief: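 ATP content as viability readout: CellTiter-Glo luminescence, 30 min room temperature, in PR-UAS-bla HEK293T cells after 16 hr compound/R5020 treatment at 37C and 5% CO2.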

[16] = qHTS assay to identify small molecule agonists of the TGF-beta/Smad signaling pathway (AID 1346859; active means well fitted activation curve with a large enough effect in the signal ratio in the repeat runs, not every such curve was filed as active; the % refers to the signal ratio; further: series mostly up to about 77 µM)
Method in brief: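 Stable Smad binding element-beta-lactamase HEK 293T cells; 5 hr compound exposure at 37 C under 5% CO2; 2 hr room-temperature substrate step; fluorescence excited at 405 nm, collected at 460 nm and 530 nm.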

[17] = molecular target: Thyrotropin-releasing hormone receptor (Homo sapiens) (UniProt P34981); assay: qHTS assay to identify small molecule antagonists of the thyrotropin-releasing hormone receptor (TRHR) signaling pathway (AID 1346877; active means well fitted inhibition curve with a large enough effect in the repeat runs, not every such curve was filed as active; further: series mostly up to about 51 µM)
Sequence of Thyrotropin-releasing hormone receptor (Homo sapiens) (P34981 whole entry, looked up): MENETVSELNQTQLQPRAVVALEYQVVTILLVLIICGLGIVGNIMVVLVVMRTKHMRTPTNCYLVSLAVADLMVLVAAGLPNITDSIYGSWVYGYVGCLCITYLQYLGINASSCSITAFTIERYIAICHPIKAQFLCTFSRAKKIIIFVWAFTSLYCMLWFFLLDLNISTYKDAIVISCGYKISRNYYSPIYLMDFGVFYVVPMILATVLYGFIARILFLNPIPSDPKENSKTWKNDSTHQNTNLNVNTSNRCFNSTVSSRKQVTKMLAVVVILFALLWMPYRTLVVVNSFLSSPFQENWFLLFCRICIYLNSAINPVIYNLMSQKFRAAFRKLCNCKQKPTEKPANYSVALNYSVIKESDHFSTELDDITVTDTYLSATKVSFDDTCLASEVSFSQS
Method in brief: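 In this cell-based calcium flux format, HEK293 cells expressing TRHR received test compound for 5 min before the agonist TRH (1 nM final). Dye loading lasted 2 h at 37 °C.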

[18] = molecular target: Androgen receptor (Homo sapiens) (UniProt P10275); assay: qHTS assay to identify small molecule agonists of the androgen receptor (AR) signaling pathway in the presence of an antagonist (AID 1259381); further: nearly all actives have a fitted effect of over 15% in size
Sequence of Androgen receptor (Homo sapiens) (P10275 whole entry, looked up): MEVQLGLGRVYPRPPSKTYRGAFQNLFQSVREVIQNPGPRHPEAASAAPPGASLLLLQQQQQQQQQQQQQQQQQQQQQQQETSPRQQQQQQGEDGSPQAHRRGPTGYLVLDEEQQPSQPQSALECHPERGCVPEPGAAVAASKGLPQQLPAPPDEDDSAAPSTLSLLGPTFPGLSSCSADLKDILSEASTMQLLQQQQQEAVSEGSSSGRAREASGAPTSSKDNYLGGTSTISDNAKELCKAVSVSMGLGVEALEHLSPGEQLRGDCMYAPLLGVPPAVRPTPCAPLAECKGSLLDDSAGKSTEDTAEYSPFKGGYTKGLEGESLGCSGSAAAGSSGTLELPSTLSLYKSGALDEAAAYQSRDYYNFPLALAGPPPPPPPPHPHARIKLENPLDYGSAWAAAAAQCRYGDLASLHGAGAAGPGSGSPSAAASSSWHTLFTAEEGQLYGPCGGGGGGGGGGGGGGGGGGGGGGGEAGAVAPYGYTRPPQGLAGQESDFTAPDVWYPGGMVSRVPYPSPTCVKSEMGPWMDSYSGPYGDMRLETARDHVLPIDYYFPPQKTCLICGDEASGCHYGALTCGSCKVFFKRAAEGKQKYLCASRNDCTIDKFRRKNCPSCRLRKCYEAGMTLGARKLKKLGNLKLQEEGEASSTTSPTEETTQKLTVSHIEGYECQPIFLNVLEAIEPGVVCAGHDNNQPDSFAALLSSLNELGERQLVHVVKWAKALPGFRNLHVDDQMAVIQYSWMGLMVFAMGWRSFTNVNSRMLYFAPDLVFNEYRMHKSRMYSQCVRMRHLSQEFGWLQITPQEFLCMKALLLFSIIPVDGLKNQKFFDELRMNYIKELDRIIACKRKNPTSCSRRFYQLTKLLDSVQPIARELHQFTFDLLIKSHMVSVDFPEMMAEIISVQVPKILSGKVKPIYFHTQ
Method in brief: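 Here, 15-concentration compound series were pin-transferred onto MDA-kb2 MMTV-luciferase cells already dosed with nilutamide (3.0uM final). After 16hr at 37C, ONE-Glo was added and luminescence read 30min later at room temperature.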

[19] = qHTS assay to identify small molecule agonists of the estrogen receptor alpha (ER-alpha) signaling pathway in the presence of an antagonist - cell viability counter screen (AID 1259386; active means well fitted curve in the direction sought with a large enough effect in the repeat runs; an effect the other way counts as inactive or inconclusive;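 further: series mostly up to about 92 µM; cells exposed to compounds for 22 h at 37 °C before the viability read; nearly all actives have a fitted effect of over 30% in size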)
Method in brief: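 Fluorescent CellTiter-Fluor viability signal from VM7Luc4E2 cells, with the reagent added during the final hour of a 22hr compound exposure at 37C in the presence of 10.0nM ICI-182,780.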

[20] = qHTS assay to identify small molecule agonists or antagonists of the thyroid stimulating hormone receptor (TSHR) signaling pathway - wild type cell line counter screen (AID 1259384)
Method in brief: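 Wild-type Hek293 cells, 800/well, 18 h at 37C, then compound with Ro20-1724 for 30 min RT. cAMP by HTRF (cAMP-d2/anti-cAMP cryptate), 1 h RT, fluorescence read. 15 concentrations, triplicates.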
On the % scale 0 is the no-effect control and ±100 the full control effect.

CN(C)C(=O)NC1(c2ccccc2)CCN(CCC[C@]2(c3ccc(Cl)c(Cl)c3)CCCN(C(=O)c3ccccc3)C2)CC1
inactive: activity change [1] -5.82% [at 18.9 µM, hits give high values] | activity change, negative = inhibition [2] -22.9% [at 19 µM] | activation [3] -0.37% [at 19 µM] | activity, negative = inhibition [4] -8.74% [at 19 µM] | activity change, negative = cytotoxicity [5] -7% [at 19 µM] | activity change, negative = cytotoxicity [6] -18% [at 19 µM] | activation [7] -0.618% [at 19 µM] | activation [8] -5.56% [at 19 µM] | activity change, negative = inhibition [9] -8.48% [at 18.9 µM] | activity change, negative = cytotoxicity [10] 3.74% [at 19 µM] | viability change, negative = cytotoxic [11] 0% [at 15.8 µM] | activity change, negative = cytotoxicity [12] 2.25% [at 15.8 µM]

NC(Cc1ccc(F)cc1)C(=O)O (centres undefined)
inactive: activity change [1] 0.322% [at 8.39 µM, hits give high values] | activity change, negative = inhibition [2] -11.4% [at 8.39 µM] | activation [3] -1.32% [at 8.39 µM] | activity, negative = inhibition [4] 7.98% [at 8.39 µM] | activity change, negative = cytotoxicity [5] -0.068% [at 8.39 µM] | activity change, negative = cytotoxicity [13] 1.35% [at 8.39 µM] | activity change, negative = cytotoxicity [6] 1.79% [at 8.39 µM] | activity change, negative = inhibition [14] -1.13% [at 8.39 µM] | activation [8] 0.365% [at 8.39 µM] | activity change, negative = cytotoxicity [15] -3.28% [at 8.39 µM] | activity change, negative = cytotoxicity [10] 1.93% [at 8.39 µM] | viability change, negative = cytotoxic [11] 18.5% [at 6.97 µM] | activation [16] -0.692% [at 6.97 µM] | activity, negative = inhibition [17] -1.45% [at 4.65 µM]

O=C(O)c1cccc(Cl)c1Cl
inactive: Potency [1] | Potency [2] | outcome [3] | Potency [4] | Potency [5] | outcome [6] | Potency [7] | Potency [15] | Potency [10] | outcome [11] | outcome [12] | outcome [16]

CCCS(=O)c1ccc2nc(NC(=O)OC)[nH]c2c1 (centres undefined)
inactive: Potency [1] | Potency [2] | outcome [3] | Potency [4] | Potency [5] | Potency [18] | outcome [6] | Potency [14] | Potency [19] | Potency [8] | Potency [9] | Potency [15] | Potency [10] | outcome [11] | outcome [12] | outcome [16]

Cc1c(N)cccc1N
inactive: Potency [1] | Potency [2] | outcome [3] | Potency [4] | Potency [5] | Potency [13] | outcome [6] | Potency [14] | Potency [8] | Potency [9] | Potency [15] | Potency [10] | outcome [11] | outcome [12] | outcome [16] | outcome [17]

O=C1N(c2ccccc2)c2ccccc2C1(Cc1ccncc1)Cc1ccncc1
inactive: Potency [1] | Potency [2] | outcome [3] | Potency [4] | Potency [5] | outcome [6] | Potency [7] | Potency [19] | Potency [8] | Potency [15] | Potency [10] | outcome [11] | outcome [12] | outcome [16] | outcome [17]

CCOC(=O)CS
active: Potency [2] 19.9 µM | Potency [13] 70.5 µM | Potency [8] 3.15 µM
inactive: Potency [1] | outcome [3] | outcome [20] | Potency [14] | Potency [9] | Potency [15] | Potency [10] | outcome [11] | outcome [12] | outcome [16] | outcome [17]
